The values below come from PubChem BioAssay.

“And” between values parts separate entries of the source, which are not always exact repeats. Equal values may be shown once. Inconclusive results are not listed. The source made the active and inactive calls.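 The calls were made as follows, unless noted: active = mean z-score across replicates of 1.96 or higher in either the MELAS or the Rieske mutant cell line; inactive = the rest.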

A short description of assay [1]: SU-DIPG-VI glioma cell viability, MIPE4.0 library, CellTiter-Glo luminescence, qHTS (AID 1347066; cut-off not given, nearly all actives have AC50 up to about 30 µM;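 also: cells exposed to compound for 48 hours before readout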). The conditions noted are these: CellTiter-Glo ATP luminescence. Background: Cellular ATP, detected with luciferase, serves as a proxy for viable cell number.
Assay [2] is described as follows: JHH-DIPG-1 glioma cell viability, MIPE5.0 library, CellTiter-Glo luminescence, qHTS (AID 1347067; cut-off not given, nearly all actives have AC50 up to about 26 µM;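 also: cells exposed to compound for 48 hours before readout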). The settings on record: JHH-DIPG-1 glioma viability, CellTiter-Glo ATP luminescence.
A short description of assay [3]: SU-DIPG-XXV glioma cell viability, MIPE5.0 library, qHTS (AID 1347068; cut-off not given, nearly all actives have IC50 up to about 30 µM). (In general: In qHTS, concentration-response curves come from the screen itself.)
Assay [4] is described as follows: sensitizers of A549 cells to miR-34 induction, primary screen, imaging, A549 dox-inducible miR-34, nuclei and caspase counts (AID 1347080;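 active = compounds whose cell count with miR-34 switched on is under 0.7 times the count with it off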). The settings on record: A549 miR-34 inducible, Hoechst nuclei count, 48 h.
Assay [5] is described as follows: phospholipid biosynthesis inhibitors in animal cells, primary screen, cell-based, LOPAC library, screen 4 (AID 1347384; call rule not given here). The conditions noted are these: phospholipid biosynthesis inhibition screen, at 10 µM.
The target in assay [6] is NAD(+) hydrolase SARM1 (Homo sapiens) (UniProt Q6SZW1). The experiment in a line: SARM1 TIR NADase inhibitors, cell lysate, NAD-Glo luminescence (AID 1508614;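 active = compound whose remaining NAD level is above about 45 nM, limit read from the data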;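 also: higher remaining NAD means stronger inhibition of SARM1 NADase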). The settings on record: SAM-TIR HEK293T lysate NADase, at 1 µM, stronger effect = higher value.
Assay [7] concerns the target Mitogen-activated protein kinase 7 (Homo sapiens) (UniProt Q13164). The experiment in a line: ERK5 transactivation activators in reporter cells, primary screen, cell-based, HTS (AID 1508626;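 active = luciferase signal above three times the same-plate solvent-only control wells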;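 also: luciferase driven by Gal4-ERK5 fusion binding five Gal4 sites before minimal TATA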). The settings on record: HeLa Gal4-ERK5 transactivation, 18 h, at 5 µM, stronger effect = higher value.
A short description of assay [8]: viability rescue of complex I mutant cybrids, primary screen, cell-based, galactose medium, ATP luminescence (AID 1645843;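 active = z-score of at least 1.8 in each of two replicates, scored against plate mean and spread of sample wells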;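 also: positive z means more ATP and so rescue of galactose-driven cybrid death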). The settings on record: complex I mutant cybrid cells, 72 h, stronger effect = higher value.
A short description of assay [9]: viability loss in pontine glioma line – cell-based, SU-DIPG-XXV, MIPE5.0, CellTiter-Glo, qHTS, dose response (AID 1347065; cut-off not given, nearly all actives have AC50 up to about 26 µM;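 also: cells exposed to compound for 48 hours before ATP readout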). The settings on record: CellTiter-Glo ATP luminescence.
Assay [10] is described as follows: survival rescue of mitochondrial mutant cells in low glucose, primary screen, MELAS cybrids, Rieske KO mouse fibroblasts, CellTiter-Glo (AID 1508586).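 Also: z relative to plate mean and SD of compound and empty wells.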
Setting [11] is: stronger effect = lower value, cell number ratio, induced over uninduced.
The mark [12] stands for this setting: measured here: relative caspase fold change +Dox/-Dox.
[13] abbreviates: measured here: total cells with miR-34 induction, stronger effect = lower value.
[14] abbreviates: measured here: total cells without miR-34 induction.
Where [15] appears, read: MELAS cybrid survival, CellTiter-Glo 48 h, stronger effect = higher value.
Where [16] appears, read: Rieske KO mouse fibroblast survival, CellTiter-Glo 72 h.

Sequence of Mitogen-activated protein kinase 7 (Homo sapiens) (Q13164 whole entry, looked up, the tested form may be a part): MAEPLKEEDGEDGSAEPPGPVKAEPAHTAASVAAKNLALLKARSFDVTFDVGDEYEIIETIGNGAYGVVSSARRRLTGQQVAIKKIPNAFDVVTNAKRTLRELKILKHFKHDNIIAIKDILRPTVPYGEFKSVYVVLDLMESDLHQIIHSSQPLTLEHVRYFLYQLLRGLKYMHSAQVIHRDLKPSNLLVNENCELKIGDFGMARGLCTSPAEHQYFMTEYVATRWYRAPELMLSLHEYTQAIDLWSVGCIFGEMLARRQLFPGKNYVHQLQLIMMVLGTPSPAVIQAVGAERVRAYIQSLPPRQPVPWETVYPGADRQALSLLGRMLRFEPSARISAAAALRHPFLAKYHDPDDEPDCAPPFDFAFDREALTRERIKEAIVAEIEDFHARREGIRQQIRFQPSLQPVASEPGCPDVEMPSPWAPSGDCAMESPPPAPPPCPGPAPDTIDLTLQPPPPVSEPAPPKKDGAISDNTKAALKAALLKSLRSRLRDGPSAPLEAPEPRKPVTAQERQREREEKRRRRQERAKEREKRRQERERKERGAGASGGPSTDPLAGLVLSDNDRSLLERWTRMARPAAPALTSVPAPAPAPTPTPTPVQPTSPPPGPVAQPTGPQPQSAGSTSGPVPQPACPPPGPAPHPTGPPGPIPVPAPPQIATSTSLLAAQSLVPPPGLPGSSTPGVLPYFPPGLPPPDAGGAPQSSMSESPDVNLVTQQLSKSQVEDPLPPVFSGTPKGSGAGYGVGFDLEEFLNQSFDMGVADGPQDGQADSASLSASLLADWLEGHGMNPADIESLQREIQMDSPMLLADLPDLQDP
Sequence of NAD(+) hydrolase SARM1 (Homo sapiens) (Q6SZW1 whole entry, looked up, the tested form may be a part): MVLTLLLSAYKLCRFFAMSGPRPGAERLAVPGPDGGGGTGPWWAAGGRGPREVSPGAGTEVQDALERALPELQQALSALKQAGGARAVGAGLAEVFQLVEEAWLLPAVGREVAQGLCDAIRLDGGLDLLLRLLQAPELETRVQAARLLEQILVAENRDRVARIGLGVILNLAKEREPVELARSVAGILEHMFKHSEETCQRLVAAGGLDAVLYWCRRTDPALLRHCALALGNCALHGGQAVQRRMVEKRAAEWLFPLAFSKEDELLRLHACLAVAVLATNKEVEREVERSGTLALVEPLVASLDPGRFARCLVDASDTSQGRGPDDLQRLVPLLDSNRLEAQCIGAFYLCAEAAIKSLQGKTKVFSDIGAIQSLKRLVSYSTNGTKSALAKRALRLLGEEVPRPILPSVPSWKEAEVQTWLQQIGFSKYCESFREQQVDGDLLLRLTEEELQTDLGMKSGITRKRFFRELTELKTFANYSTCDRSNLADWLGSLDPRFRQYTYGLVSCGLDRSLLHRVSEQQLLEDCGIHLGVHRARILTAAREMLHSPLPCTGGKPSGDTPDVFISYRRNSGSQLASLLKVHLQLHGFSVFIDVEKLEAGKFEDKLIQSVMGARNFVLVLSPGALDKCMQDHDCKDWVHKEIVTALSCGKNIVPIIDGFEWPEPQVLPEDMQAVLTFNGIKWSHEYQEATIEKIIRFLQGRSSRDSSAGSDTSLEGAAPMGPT

For the compound `CNC[C@H](O)c1ccc(O)c(O)c1`, the compound was classed as inactive in assay [1], in assay [2], in [3] and in assay [5]. The fold change in assay [4] (setting [11]) is 0.963 (inactive); in assay [4] (setting [12]), 1.01. Moreover, the cell count came out at 10100 in [4] (setting [13]) and 10500 in assay [4] (setting [14]). For the same compound, the remaining NAD in [6] is 10 nM (inactive). For the same compound, the luciferase signal in assay [7] is 24 AU (inactive). Also, in [8], the z-score was -1.02 (inactive).
Take `O=C1CCc2cc(OCCCCc3nnnn3C3CCCCC3)ccc2N1`: the call in assay [9], in assay [2] and in [5] was inactive. The z-score was -0.457 (inactive) and 0.645 (inactive) in [10] (setting [15]); 0.52 and 0.278 in assay [10] (setting [16]); -1.27 (inactive) and -0.71 (inactive) in [8]. For the same compound, in assay [6], the remaining NAD was 10 nM (inactive). Moreover, in [7], the luciferase signal was 96 AU (inactive).
Consider `O=P(O)(O)C(O)(Cc1cccnc1)P(=O)(O)O`, for which the compound was called inactive in [1], in assay [2] and in assay [3]. Moreover, the fold change is 0.901 (inactive) and 0.801 (inactive) in assay [4] (setting [11]); 4.65 and 1.35 in assay [4] (setting [12]). Moreover, the cell count is 12400 and 8410 in assay [4] (setting [13]); 13700 and 10500 in assay [4] (setting [14]). The z-score in assay [10] (setting [15]) is 0.589 (inactive) and -0.187 (inactive); in assay [10] (setting [16]), 0.376 and -0.746; in [8], 0.515 (inactive). The remaining NAD in [6] was 10 nM (inactive). Besides, the luciferase signal in assay [7] is 1260 AU (active).
As a reminder, the AC50 is the concentration giving half of the maximal activity seen. With `CCCOc1ccc2nc(NC(=O)OC)[nH]c2c1`, the concentration at half-maximal activity (AC50) was 0.235 µM (active) in assay [9] and 295 nM (active) in [2]. Besides, the fold change in assay [4] (setting [11]) was 1.06 (inactive) and 1 (inactive); in [4] (setting [12]) it was 1.87 and 1.28. Besides, the cell count was 2370 and 1800 in [4] (setting [13]); 2250 and 1790 in assay [4] (setting [14]). The z-score was -1.88 (inactive) and -2.12 (inactive) in [10] (setting [15]); -0.332 and 1.54 in [10] (setting [16]); -1.72 (inactive) in [8]. Moreover, the remaining NAD in assay [6] is 10 nM (inactive). Also, the luciferase signal in assay [7] was 40 AU (inactive).
Take `CCC(=O)O[C@]1(C(=O)SCF)[C@H](C)C[C@H]2[C@@H]3C[C@H](F)C4=CC(=O)C=C[C@]4(C)[C@@]3(F)[C@@H](O)C[C@@]21C`: the outcome in assay [1], in assay [2] and in assay [3] was inactive. Also, the fold change in [4] (setting [11]) was 0.882 (inactive) and 0.864 (inactive); in [4] (setting [12]), 0.631 and 0.861. In addition, the cell count in assay [4] (setting [13]) is 6550 and 5840; in [4] (setting [14]) it was 7420 and 6760. In addition, the z-score in assay [10] (setting [15]) was 0.444 (inactive); in assay [10] (setting [16]), 0.72; in [8] it was 0.435 (inactive). Further, the remaining NAD in [6] was 10 nM (inactive).
With `O=C(NC(Cc1cc(=O)[nH]c2ccccc12)C(=O)O)c1ccc(Cl)cc1` (stereo not drawn), the compound was classed as inactive in [1], in [2] and in [3]. Moreover, the fold change in assay [4] (setting [11]) was 0.898 (inactive) and 0.888 (inactive); in [4] (setting [12]) it was 0.965 and 1.15. The cell count in assay [4] (setting [13]) is 8440 and 9630; in [4] (setting [14]) it was 9400 and 10800. The z-score is -0.219 (inactive) and -0.0914 (inactive) and 0.278 (inactive) in assay [10] (setting [15]); 0.648 and -0.845 and -0.0622 in [10] (setting [16]); 0.47 (inactive) in assay [8]. The remaining NAD in [6] is 10 nM (inactive). The luciferase signal in assay [7] was 40 AU (inactive).
`C[C@H]1O[C@@H](n2cc(F)c(=O)[nH]c2=O)[C@H](O)[C@@H]1O`: the outcome in assay [1], in assay [2], in assay [3] and in assay [5] was inactive. Also, the fold change in assay [4] (setting [11]) was 1.04 (inactive) and 0.788 (inactive); in [4] (setting [12]) it was 0.632 and 1.14. The cell count is 3620 and 3400 in assay [4] (setting [13]); 3490 and 4310 in assay [4] (setting [14]). Besides, the z-score was 0.0159 (inactive) in assay [10] (setting [15]); -0.832 in [10] (setting [16]); 0.64 (inactive) and -0.08 (inactive) in assay [8]. In assay [6], the remaining NAD was 10 nM (inactive).
Regarding `Cc1cc(C2CCCCC2)n(O)c(=O)c1`, the AC50 is 2.35 µM (active) in assay [9] and 2630 nM (active) in [2]. The z-score was 0.334 (inactive) and 0.408 (inactive) and 0.404 (inactive) in assay [10] (setting [15]); -0.762 and -0.715 and 0.148 in assay [10] (setting [16]). Further, the remaining NAD in [6] was 10 nM (inactive). In [7], the luciferase signal is 52 AU (inactive).
As to `O=C1N(c2ccccc2)c2ccccc2C1(Cc1ccncc1)Cc1ccncc1`, the compound was called inactive in assay [1], in assay [2], in [3] and in [5]. Moreover, the fold change in assay [4] (setting [11]) was 1.1 (inactive) and 0.81 (inactive) and 0.995 (inactive); in assay [4] (setting [12]), 1.28 and 1.84 and 1.46. Besides, the cell count in assay [4] (setting [13]) was 10000 and 7730 and 7820; in [4] (setting [14]) it was 9180 and 9540 and 7860. In addition, the z-score in [8] is -0.165 (inactive) and 0.43 (inactive) and -0.3 (inactive).
As for `O=C1CCc2ccc(OCCCCN3CCN(c4cccc(Cl)c4Cl)CC3)cc2N1`, the concentration at half-maximal activity (AC50) in assay [9] is 13.2 µM (active). In addition, the z-score in assay [10] (setting [15]) was -0.393 (inactive) and -1.22 (inactive) and -0.905 (inactive); in [10] (setting [16]), 0.269 and 1.31 and -0.2; in assay [8] it was -1.88 (inactive) and -2.22 (inactive). Besides, in assay [6], the remaining NAD is 10 nM (inactive).
On to `NCCCCCC(=O)O`, for which the outcome in assay [9], in assay [2], in [3] and in assay [5] was inactive. Further, the z-score was -0.274 (inactive) and -0.333 (inactive) in assay [10] (setting [15]); -0.165 and -1.21 in [10] (setting [16]); 1.05 (inactive) in assay [8]. Moreover, in assay [6], the remaining NAD was 10 nM (inactive). Besides, the luciferase signal in [7] was 40 AU (inactive).
`O=C(c1ccc(F)cc1)C1CCN(CCn2c(=O)[nH]c3ccccc3c2=O)CC1`: the compound was classed as inactive in assay [1] and in assay [5]. For the same compound, the z-score in assay [10] (setting [15]) is -0.256 (inactive) and 0.859 (inactive) and 1.46 (inactive); in [10] (setting [16]), 0.928 and -0.102 and 0.875; in [8], 0.47 (inactive) and 0.155 (inactive) and 0.975 (inactive). Besides, in assay [6], the remaining NAD is 10 nM (inactive).
In the case of `OC[C@H]1O[C@@H](Oc2ccc(O)cc2)[C@H](O)[C@@H](O)[C@@H]1O`, the call in assay [1] was inactive. In addition, the fold change in assay [4] (setting [11]) was 0.914 (inactive); in assay [4] (setting [12]), 0.569. Also, the results for the cell count in assay [4] (setting [13]) and in assay [4] (setting [14]) were 9130 and 9990, respectively. For the same compound, the z-score is 0.856 (inactive) in [10] (setting [15]) and 0.44 in [10] (setting [16]). For the same compound, the luciferase signal in [7] was 48 AU (inactive).
On to `O=c1[nH]cnc2c1ncn2[C@H]1CC[C@@H](CO)O1`, for which the compound was classed as inactive in assay [1]. The fold change is 0.88 (inactive) and 0.877 (inactive) in assay [4] (setting [11]); 1.12 and 1.04 in assay [4] (setting [12]). The cell count is 8250 and 10000 in [4] (setting [13]); 9380 and 11400 in assay [4] (setting [14]). Moreover, the z-score is -0.8 (inactive) and -0.278 (inactive) in assay [10] (setting [15]); -0.19 and -0.4 in assay [10] (setting [16]); 0.385 (inactive) in assay [8].
